A selection: hits, their analogues and other compounds. The true share with any hit is near 3.4%.
TEAD-YAP inh: TEAD-YAP interaction inhibition; HEK-TIYL cells, TEAD-Gal4/YAP UAS-luciferase luminescence; actives 1.4% (n = 640,000); inhibition, % at 9.12 µM; in the data active means inhibition above about 32%;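 further: 0% = median of test compound wells and 100% = reference inhibitor wells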
FBW7 activator: activators of human E3 ligase FBW7 | Q969H0 | actives 0.13% (n = 650,000) | normalized activity (activation), % at 26.1 µM | AlphaScreen FBW7–phospho-cyclin E peptide binding, activator screen; in the data active means normalized activity above about 1.9%;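 further: purified mutant Fbw7 with reduced substrate affinity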
GPR151 ag: activators of human GPR151. Q8TDV0. PathHunter beta-arrestin GPR151 cells, luminescence. activation, % at 11.2 µM. actives 1% (n = 650,000); in the data active means activation above about 4.9%;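 further: 0% = median of compound wells and 100% = cells with positive control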
MITF inh: blocks human microphthalmia-associated transcription factor; AID 1259374; actives 0.91% (n = 650,000); AlphaScreen MITF homodimerization, bead proximity signal; inhibition, % at 2.6 µM; in the data active means inhibition above about 50%;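 further: 0% = vehicle wells with protein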
* marks the source's active call; other numbers are inactive results.

SMILES | TEAD-YAP inh | FBW7 activator | GPR151 ag | MITF inh
COc1cccc(NS(=O)(=O)c2ccc3c4c2CC(=O)N4CC(C)S3)c1 (stereo not given) | 39.9* | 0.3 | -1.5 | 16.1
CCn1c(C2COc3ccc(OC)cc3C2)nc2cc(F)c(-c3ccnc4[nH]ccc34)cc21 (stereo not given) | -1.0 | -0.1 | 1.4 | 57.7*
O=C(NN1C(=O)CSC1=S)c1ccccc1 | 0.9 | 0.0 | 0.5 | -7.6
CCCn1cnc2sc(-c3ccccc3)cc2c1=O | -76.0 | -0.2 | 2.6 | -6.1
O=C(Nc1ccccc1Cl)c1cc([N+](=O)[O-])ccc1O | 60.4* | 1.1 | -6.3 | 23.4
CCN(CC)C(=O)CN1CCC(O)(c2ccccn2)CC1 | 14.6 | 0.0 | -1.8 | 8.6
COc1ccccc1C(=O)Nc1cc(-c2nc3cc(C(C)C)ccc3o2)ccc1Cl | 34.5* | 0.0 | 0.4 | -0.2
C=CCNC(=O)c1cc(-c2cccc(O)c2)on1 | 34.1* | -0.1 | -2.1 | 2.4
CC(C)N(C(=O)CSc1nc2ccccc2n1CC(=O)NC(C)(C)C)C(C)C | -0.2 | 0.1 | 0.1 | -3.9
NC(=O)c1ccccc1NC(=O)c1ccc(Cl)cc1 | -53.3 | -0.1 | -1.3 | 4.1
COc1ccc(Nc2cc(N3CCCCC3C)c3noc4c3c2C(=O)c2ccccc2-4)cc1 (stereo not given) | 25.4 | -0.7 | -1.9 | 50.7*
CCOC(=O)c1c(NC(=O)C(C)Sc2nnc(CNC(=O)c3ccc([N+](=O)[O-])cc3)n2-c2ccc(OCC)cc2)sc2c1CCC2 (stereo not given) | 8.4 | 0.4 | 0.3 | 7.0
COc1cccc(-c2cc(C(=O)Nc3cccc(O)c3)no2)c1 | 88.6* | 0.0 | -1.9 | -2.6
COc1ccc(CNC(=O)c2ccc3c(=O)n(CCC4=CCCCC4)c(=S)[nH]c3c2)cc1 | 0.0 | 0.0 | -1.2 | 7.3
O=C(O)c1cccc(NC(=O)c2ccc(Oc3ccccc3)cc2)c1 | 93.2* | 0.7 | -9.9 | 15.2
Cc1ccc(S(=O)(=O)NC(=O)Nc2ccc(Br)cc2)cc1 | -1.2 | 0.0 | 0.8 | 14.1
Cc1nn(C)c(C)c1-c1ccc(C(=O)Nc2ccc(Oc3ccccc3)cc2)s1 | -3.8 | 0.6 | -0.2 | 14.6
CCN(CC)CCNc1c([N+](=O)[O-])c(=O)n(-c2ccccc2)c2ccccc12 | -11.2 | 0.1 | -0.9 | 7.2
CCOC(=O)C1=C(C)NC2=C(C(=O)CC(c3ccc(OC)cc3)C2)C1c1ccccc1OC(C)C (stereo not given) | -5.3 | 0.1 | 1.3 | 17.2
CCOc1ccc(C2Oc3c(Cl)cc(Cl)cc3C=C2[N+](=O)[O-])cc1OCC (stereo not given) | 64.4* | 0.1 | 0.0 | 24.1
CCCCN(CC)S(=O)(=O)c1ccccc1[N+](=O)[O-] | 47.1* | -0.2 | 0.9 | 7.8
CCCc1nnc(-c2cc3ccccc3n2CC(=O)Nc2ccccc2)o1 | -2.1 | 0.0 | -0.2 | 0.8
CCCCCOc1ccc(Br)cc1/C(C)=N/NC1=NCCN1 | 61.8* | -0.1 | 0.3 | -0.7
CC(C)(C)OCC(O)CN1CCN(C(=O)c2ccccc2)CC1 (stereo not given) | -12.0 | -0.3 | -2.2 | 42.7
Cc1ccc(NC(=S)NCCCn2ccnc2)cc1 | -3.2 | 0.0 | 0.4 | -18.8
SMILES | TEAD-YAP inh | FBW7 activator | GPR151 ag | MITF inh
CCOC(=O)c1c(N)sc(C)c1-c1cccc(Cl)c1 | 1.8 | -0.1 | 0.2 | 2.4
COc1cccc(NC(=O)c2sc3nc4ccc(C)cc4cc3c2N)c1 | -30.9 | -0.2 | -1.4 | 1.9
Cc1ccc(C)c(OCC(=O)Nc2nccs2)c1 | -13.5 | -0.2 | -2.0 | 12.1
COc1cc2c(cc1OC)C(c1ccccc1)N(C(=O)S(C)(=O)=O)CC2 (stereo not given) | -1.4 | 0.0 | -0.5 | 3.6
Cc1ccc(S(=O)(=O)Nc2cc(C)c(O)c(Br)c2C(C)C)cc1 | -5.2 | -0.1 | 4.7 | -2.3
Cc1cc[n+]2cc(C)n(Cc3cccc(F)c3)c2c1 | 40.8* | 1.0 | -0.3 | 9.4
Cc1cc(O)c(C)c(O)c1/C=N\NC(=O)CNC(=O)C(c1ccccc1)c1ccccc1 | 32.9* | 0.1 | 0.0 | 16.9
Cc1[nH]n2c(=O)cc(Cc3ccccc3)nc2c1C#N | -11.7 | 1.1 | -0.9 | 7.1
CC(C(=O)N/N=C/c1cc([N+](=O)[O-])ccc1O)n1nnc2ccccc21 (stereo not given) | 6.2 | -0.2 | -0.6 | 86.2*
CCOCCOC(=O)C1=C(C)NC2=C(C(=O)CC(c3ccc(Cl)cc3)C2)C1c1ccc(O)cc1 (stereo not given) | 5.7 | 0.3 | -1.0 | 17.1
COc1cc(C2CC(c3c(O)ccc4ccccc34)=NN2)ccc1O (stereo not given) | 60.6* | -0.2 | -6.3 | -0.8
COc1cccc(CN(C)CCc2ccccn2)c1OC | -2.1 | 0.0 | -0.8 | 41.0

Assay outcomes deposited in PubChem BioAssay by The Scripps Research Institute Molecular Screening Center.
